Experimental data reported in PubChem BioAssay (Tox21).
Where “and” joins values, the source holds several entries; their conditions need not be identical. Equal values may be shown once. Inconclusive results are not listed. Where a call stands in place of a potency, no number is given. More than one record can exist for a structure, and the calls need not agree. Calls of active or inactive are those of the source. Calls follow the shape of the dose curve; as a rule, active = well fitted curve in the direction sought with a large enough effect in the repeat runs; inconclusive = weak or mixed curves; inactive = no such curve, though single readings can be large; an effect the other way counts as inactive or inconclusive.

Experiments:
[1] = Caspase-3/7 induction in CHO-K1 cells by small molecules, qHTS cell viability counter screen (AID 1346979); also: nearly all actives have a fitted effect of over 35% in size
Outline: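 Wild-type CHO-K1 cells (1,500/well) treated with compound after 5 h plating; after 16 h at 37C, viability read as CellTiter-Fluor fluorescence following 1 h reagent incubation, in the same wells as the caspase read.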

[2] = Caspase-3/7 induction in CHO-K1 cells by small molecules, qHTS assay (AID 1346980); also: nearly all actives have a fitted effect of over 15% in size
Outline: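 Wild-type CHO-K1 cells exposed to compounds for 17hr at 37 C, 5% CO2. Caspase-3/7 activity then measured by Caspase-Glo 3/7 luminescence after 30min at room temperature.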

[3] = Caspase-3/7 induction in HepG2 cells by small molecules, qHTS cell viability counter screen (AID 1346981); also: series mostly up to about 92 µM; nearly all actives have a fitted effect of over 30% in size
Outline: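 Treatment of HepG2 cells with DMSO-delivered compounds ran 16 hr at 37 C following a 5-hr pre-incubation of 2,000 cells/well. CellTiter-Fluor fluorescence, read after 1 hr, served as the viability measure in a qHTS format.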

[4] = target: Nuclear receptor subfamily 1 group I member 2 (Homo sapiens) (UniProt O75469); experiment: Human pregnane X receptor (PXR) small molecule agonists, qHTS assay (AID 1346982); also: nearly all actives have a fitted effect of over 35% in size
Outline: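 Stable HepG2 line reporting PXR-mediated CYP3A4 expression via luciferase. Treatment: 24 hr with compounds in DMSO at 37 C. Detection: ONE-Glo luminescence.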

[5] = target: Cytochrome P450 2D6 (Homo sapiens) (UniProt P10635); experiment: Cytochrome P450 Family 2 Subfamily D Member 6 (CYP2D6) small molecule antagonists: luciferase reporter qHTS assay (AID 1671196); also: nearly all actives have a fitted effect of over 50% in size; also: potency is read from the fitted curve at half-maximal effect
Outline: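 Chemicals tested for interference with CYP2D6 activity; proluciferin substrate, NADPH regeneration, 1 h at room temperature, luminescent detection.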

[6] = target: Cytochrome P450 2C19 (Homo sapiens) (UniProt P33261); experiment: Cytochrome P450 Family 2 Subfamily C Member 19 (CYP2C19) small molecule antagonists: luciferase reporter qHTS assay (AID 1671197); also: nearly all actives have a fitted effect of over 65% in size; also: potency is read from the fitted curve at half-maximal effect
Outline: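 Inhibition of CYP2C19 was scored from loss of luminescence in a P450-Glo proluciferin substrate assay, NADPH-started and run 1 h at 37C, with ketoconazole as positive control.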

[7] = target: Cytochrome P450 2C9 (Homo sapiens) (UniProt P11712); experiment: Cytochrome P450 Family 2 Subfamily C Member 9 (CYP2C9) small molecule antagonists: luciferase reporter qHTS assay (AID 1671198); also: nearly all actives have a fitted effect of over 50% in size; also: potency is read from the fitted curve at half-maximal effect
Outline: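 P450-Glo proluciferin substrate with CYP2C9 enzyme; 10 min RT preincubation, then NADPH regeneration 1 h at 37C; luciferin detection reagent 20 min RT, luminescence in relative luminescence units.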

[8] = target: Voltage-gated inwardly rectifying potassium channel KCNH2 (Homo sapiens) (UniProt Q12809); experiment: Human Ether-a-go-go-Related Gene (hERG) channel small molecule antagonists: fluorescence cell-based qHTS assay (AID 1671200);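 also: hERG-expressing U2OS cells given a thallium stimulus after FluxOR II dye loading; series mostly up to about 77 µM; nearly all actives have a fitted effect of over 50% in size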
Outline: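 hERG-U2OS cells plated overnight at 37 C, loaded with FluxOR II dye 1 h at RT in dark; after 10 min, thallium stimulus added. Fluorescence (480/540 nm) read kinetically for 2 min at 1 s intervals.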

[9] = target: Cytochrome P450 3A4 (Homo sapiens) (UniProt P08684); experiment: Cytochrome P450 Family 3 Subfamily A Member 4 (CYP3A4) small molecule antagonists: luciferase reporter qHTS assay (AID 1671201); also: series mostly up to about 120 µM; nearly all actives have a fitted effect of over 50% in size
Outline: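 P450-Glo CYP3A4 luminescent assay: compounds preincubated 10 min at room temperature with enzyme and proluciferin substrate, NADPH regeneration added, 1 h room-temperature reaction, stopped with luciferin detection reagent; luminescence read after 20 min. Ketoconazole positive control.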

Cytochrome P450 2C19 (Homo sapiens), sequence (P33261 whole entry, looked up): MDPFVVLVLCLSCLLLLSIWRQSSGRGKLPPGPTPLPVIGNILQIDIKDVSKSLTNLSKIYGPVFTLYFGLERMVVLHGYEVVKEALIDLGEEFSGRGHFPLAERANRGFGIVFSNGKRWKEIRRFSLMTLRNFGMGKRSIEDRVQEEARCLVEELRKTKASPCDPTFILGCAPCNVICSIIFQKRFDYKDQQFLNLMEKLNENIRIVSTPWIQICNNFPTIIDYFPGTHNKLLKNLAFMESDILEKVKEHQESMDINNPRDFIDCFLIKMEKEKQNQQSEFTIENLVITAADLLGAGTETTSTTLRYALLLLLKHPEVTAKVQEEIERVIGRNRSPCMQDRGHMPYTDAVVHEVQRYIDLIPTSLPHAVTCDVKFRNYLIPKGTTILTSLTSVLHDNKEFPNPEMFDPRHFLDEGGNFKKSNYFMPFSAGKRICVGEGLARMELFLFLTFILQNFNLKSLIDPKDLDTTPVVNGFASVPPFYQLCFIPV
Cytochrome P450 2C9 (Homo sapiens), sequence (P11712 whole entry, looked up): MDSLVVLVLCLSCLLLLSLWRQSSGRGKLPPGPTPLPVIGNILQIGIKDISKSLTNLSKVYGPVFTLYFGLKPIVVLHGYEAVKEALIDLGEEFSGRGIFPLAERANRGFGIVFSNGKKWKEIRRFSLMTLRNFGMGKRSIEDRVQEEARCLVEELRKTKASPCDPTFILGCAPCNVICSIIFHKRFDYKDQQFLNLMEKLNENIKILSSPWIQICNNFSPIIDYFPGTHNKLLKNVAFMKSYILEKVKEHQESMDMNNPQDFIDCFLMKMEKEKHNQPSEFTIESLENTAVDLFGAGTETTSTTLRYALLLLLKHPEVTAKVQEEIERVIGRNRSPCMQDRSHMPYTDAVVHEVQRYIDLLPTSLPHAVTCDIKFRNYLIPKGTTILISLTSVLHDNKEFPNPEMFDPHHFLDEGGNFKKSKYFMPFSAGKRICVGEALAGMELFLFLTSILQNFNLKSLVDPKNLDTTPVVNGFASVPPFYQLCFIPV
Voltage-gated inwardly rectifying potassium channel KCNH2 (Homo sapiens), sequence (Q12809 whole entry, looked up): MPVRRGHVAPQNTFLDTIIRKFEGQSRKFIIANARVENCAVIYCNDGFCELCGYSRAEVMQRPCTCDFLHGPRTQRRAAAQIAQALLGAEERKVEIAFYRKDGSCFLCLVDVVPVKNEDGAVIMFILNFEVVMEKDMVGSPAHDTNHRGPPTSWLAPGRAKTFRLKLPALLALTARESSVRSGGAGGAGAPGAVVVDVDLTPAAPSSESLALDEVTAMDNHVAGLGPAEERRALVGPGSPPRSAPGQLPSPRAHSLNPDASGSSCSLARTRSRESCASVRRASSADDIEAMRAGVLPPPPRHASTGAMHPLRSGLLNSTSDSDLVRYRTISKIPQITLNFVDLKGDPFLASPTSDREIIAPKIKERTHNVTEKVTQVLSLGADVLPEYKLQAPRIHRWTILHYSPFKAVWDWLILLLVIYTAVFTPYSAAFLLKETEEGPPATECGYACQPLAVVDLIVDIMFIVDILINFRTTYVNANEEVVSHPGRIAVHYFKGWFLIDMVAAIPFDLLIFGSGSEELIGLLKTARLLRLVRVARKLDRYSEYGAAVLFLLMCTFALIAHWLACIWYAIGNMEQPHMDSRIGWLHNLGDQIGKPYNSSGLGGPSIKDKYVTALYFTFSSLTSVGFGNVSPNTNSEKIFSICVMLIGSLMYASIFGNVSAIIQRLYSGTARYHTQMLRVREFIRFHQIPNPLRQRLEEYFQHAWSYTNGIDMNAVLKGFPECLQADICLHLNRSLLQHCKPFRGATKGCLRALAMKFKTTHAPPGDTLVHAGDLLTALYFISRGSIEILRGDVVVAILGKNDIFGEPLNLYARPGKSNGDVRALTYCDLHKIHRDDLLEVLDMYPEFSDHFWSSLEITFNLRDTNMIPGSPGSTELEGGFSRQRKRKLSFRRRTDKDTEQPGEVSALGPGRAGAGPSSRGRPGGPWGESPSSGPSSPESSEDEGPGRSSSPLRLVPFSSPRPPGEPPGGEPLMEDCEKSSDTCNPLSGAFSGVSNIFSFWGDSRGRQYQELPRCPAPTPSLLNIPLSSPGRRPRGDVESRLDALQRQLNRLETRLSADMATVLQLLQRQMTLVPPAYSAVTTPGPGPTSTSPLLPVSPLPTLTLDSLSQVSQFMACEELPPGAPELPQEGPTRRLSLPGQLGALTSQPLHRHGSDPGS
Cytochrome P450 3A4 (Homo sapiens), sequence (P08684 whole entry, looked up): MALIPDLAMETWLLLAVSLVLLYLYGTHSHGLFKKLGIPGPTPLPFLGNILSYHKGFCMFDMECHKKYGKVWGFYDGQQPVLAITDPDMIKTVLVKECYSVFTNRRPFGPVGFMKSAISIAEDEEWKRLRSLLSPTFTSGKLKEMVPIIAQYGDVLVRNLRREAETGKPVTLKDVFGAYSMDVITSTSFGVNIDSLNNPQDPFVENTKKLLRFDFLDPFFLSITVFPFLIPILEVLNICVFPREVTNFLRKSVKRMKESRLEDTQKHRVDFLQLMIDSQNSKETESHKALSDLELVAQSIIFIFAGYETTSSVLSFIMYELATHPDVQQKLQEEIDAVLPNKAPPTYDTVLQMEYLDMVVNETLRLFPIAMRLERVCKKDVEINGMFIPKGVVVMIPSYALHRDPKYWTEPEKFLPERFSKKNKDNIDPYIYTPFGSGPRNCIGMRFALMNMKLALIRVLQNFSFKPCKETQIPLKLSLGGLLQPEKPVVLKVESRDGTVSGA
Nuclear receptor subfamily 1 group I member 2 (Homo sapiens), sequence (O75469 whole entry, looked up): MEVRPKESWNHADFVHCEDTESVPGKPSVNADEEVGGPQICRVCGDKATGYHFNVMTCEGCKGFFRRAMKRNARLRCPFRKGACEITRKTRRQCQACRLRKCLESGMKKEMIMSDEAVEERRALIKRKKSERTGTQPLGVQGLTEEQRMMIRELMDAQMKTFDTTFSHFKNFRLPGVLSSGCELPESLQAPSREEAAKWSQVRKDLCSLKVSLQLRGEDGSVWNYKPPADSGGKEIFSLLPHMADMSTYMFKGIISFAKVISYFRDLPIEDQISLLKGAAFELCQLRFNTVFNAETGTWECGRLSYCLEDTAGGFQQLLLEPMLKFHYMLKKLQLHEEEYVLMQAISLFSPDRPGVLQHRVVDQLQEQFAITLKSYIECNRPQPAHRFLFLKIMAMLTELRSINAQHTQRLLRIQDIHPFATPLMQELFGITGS
Cytochrome P450 2D6 (Homo sapiens), sequence (P10635 whole entry, looked up): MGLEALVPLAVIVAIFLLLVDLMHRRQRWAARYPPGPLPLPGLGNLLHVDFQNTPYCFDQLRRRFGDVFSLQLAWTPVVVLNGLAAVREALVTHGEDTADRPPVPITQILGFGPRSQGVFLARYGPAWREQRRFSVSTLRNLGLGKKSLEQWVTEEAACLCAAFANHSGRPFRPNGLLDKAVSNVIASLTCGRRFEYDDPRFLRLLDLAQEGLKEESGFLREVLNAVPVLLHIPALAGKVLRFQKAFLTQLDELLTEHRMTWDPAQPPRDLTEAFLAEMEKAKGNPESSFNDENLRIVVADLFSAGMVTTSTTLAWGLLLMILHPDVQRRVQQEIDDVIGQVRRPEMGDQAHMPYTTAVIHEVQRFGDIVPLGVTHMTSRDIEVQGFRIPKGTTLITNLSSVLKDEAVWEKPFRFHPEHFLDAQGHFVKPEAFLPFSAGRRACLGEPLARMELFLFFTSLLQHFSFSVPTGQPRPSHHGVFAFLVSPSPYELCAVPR

SMILES	Potency [1]	Potency [2]	Potency [3]	Potency [4]	Potency [5]	Potency [6]	Potency [7]	Potency [8]	Potency [9]
CCCC[n+]1ccccc1	inactive	inactive	inactive	inactive	inactive	inactive	inactive	inactive	inactive
CCCC[n+]1ccccc1C	inactive	inactive	inactive	inactive	inactive	inactive	inactive	inactive	inactive
Cc1cc(Cl)ccc1N	inactive	inactive	inactive	inactive	23 µM (active) and inactive and 22.4 µM (active)	20.5 µM (active) and 31 µM (active) and 22.4 µM (active)	28.9 µM (active) and 24.6 µM (active) and 25.2 µM (active)	inactive	–
